High-throughput results as filed in PubChem BioAssay.
Compounds with a hit are over-represented: about 0.53% of the library has one in this group of screens.
PrP UTR inh: suppresses PrP 5' UTR mRNA reporter expression | cell-based PrP 5' UTR mRNA reporter, plate reader | inhibition, % (no concentration beside the values) | 340,000 compounds, 0.35% hits; in the data active means inhibition above about 52%; further: 0 = median of the neutral control wells
BioA inh: BioA (M. tuberculosis) enzyme inhibition; inhibition, % at 9.99 µM; AID 602481; 360,000 compounds, 0.096% hits; purified M. tuberculosis BioA enzyme, plate reader; in the data active means inhibition above about 40%
Yp Topo-I inh: Y. pestis Topo-I inhibition via cleavage products; Y. pestis Topo-I cleavage product accumulation, plate reader; activity, % at 10 µM; 360,000 compounds, 0.064% hits; in the data active means activity above about 50%, passing the limit was not always enough
TcdB GH inh: blocks C. difficile toxin B glycohydrolase activity; inhibition, % at 9.99 µM; TcdB glycohydrolase enzymatic assay, plate reader; 350,000 compounds, 0.24% hits; AID 652162; P18177; in the data active means inhibition above about 10%
Target sequence (P18177 whole entry, looked up): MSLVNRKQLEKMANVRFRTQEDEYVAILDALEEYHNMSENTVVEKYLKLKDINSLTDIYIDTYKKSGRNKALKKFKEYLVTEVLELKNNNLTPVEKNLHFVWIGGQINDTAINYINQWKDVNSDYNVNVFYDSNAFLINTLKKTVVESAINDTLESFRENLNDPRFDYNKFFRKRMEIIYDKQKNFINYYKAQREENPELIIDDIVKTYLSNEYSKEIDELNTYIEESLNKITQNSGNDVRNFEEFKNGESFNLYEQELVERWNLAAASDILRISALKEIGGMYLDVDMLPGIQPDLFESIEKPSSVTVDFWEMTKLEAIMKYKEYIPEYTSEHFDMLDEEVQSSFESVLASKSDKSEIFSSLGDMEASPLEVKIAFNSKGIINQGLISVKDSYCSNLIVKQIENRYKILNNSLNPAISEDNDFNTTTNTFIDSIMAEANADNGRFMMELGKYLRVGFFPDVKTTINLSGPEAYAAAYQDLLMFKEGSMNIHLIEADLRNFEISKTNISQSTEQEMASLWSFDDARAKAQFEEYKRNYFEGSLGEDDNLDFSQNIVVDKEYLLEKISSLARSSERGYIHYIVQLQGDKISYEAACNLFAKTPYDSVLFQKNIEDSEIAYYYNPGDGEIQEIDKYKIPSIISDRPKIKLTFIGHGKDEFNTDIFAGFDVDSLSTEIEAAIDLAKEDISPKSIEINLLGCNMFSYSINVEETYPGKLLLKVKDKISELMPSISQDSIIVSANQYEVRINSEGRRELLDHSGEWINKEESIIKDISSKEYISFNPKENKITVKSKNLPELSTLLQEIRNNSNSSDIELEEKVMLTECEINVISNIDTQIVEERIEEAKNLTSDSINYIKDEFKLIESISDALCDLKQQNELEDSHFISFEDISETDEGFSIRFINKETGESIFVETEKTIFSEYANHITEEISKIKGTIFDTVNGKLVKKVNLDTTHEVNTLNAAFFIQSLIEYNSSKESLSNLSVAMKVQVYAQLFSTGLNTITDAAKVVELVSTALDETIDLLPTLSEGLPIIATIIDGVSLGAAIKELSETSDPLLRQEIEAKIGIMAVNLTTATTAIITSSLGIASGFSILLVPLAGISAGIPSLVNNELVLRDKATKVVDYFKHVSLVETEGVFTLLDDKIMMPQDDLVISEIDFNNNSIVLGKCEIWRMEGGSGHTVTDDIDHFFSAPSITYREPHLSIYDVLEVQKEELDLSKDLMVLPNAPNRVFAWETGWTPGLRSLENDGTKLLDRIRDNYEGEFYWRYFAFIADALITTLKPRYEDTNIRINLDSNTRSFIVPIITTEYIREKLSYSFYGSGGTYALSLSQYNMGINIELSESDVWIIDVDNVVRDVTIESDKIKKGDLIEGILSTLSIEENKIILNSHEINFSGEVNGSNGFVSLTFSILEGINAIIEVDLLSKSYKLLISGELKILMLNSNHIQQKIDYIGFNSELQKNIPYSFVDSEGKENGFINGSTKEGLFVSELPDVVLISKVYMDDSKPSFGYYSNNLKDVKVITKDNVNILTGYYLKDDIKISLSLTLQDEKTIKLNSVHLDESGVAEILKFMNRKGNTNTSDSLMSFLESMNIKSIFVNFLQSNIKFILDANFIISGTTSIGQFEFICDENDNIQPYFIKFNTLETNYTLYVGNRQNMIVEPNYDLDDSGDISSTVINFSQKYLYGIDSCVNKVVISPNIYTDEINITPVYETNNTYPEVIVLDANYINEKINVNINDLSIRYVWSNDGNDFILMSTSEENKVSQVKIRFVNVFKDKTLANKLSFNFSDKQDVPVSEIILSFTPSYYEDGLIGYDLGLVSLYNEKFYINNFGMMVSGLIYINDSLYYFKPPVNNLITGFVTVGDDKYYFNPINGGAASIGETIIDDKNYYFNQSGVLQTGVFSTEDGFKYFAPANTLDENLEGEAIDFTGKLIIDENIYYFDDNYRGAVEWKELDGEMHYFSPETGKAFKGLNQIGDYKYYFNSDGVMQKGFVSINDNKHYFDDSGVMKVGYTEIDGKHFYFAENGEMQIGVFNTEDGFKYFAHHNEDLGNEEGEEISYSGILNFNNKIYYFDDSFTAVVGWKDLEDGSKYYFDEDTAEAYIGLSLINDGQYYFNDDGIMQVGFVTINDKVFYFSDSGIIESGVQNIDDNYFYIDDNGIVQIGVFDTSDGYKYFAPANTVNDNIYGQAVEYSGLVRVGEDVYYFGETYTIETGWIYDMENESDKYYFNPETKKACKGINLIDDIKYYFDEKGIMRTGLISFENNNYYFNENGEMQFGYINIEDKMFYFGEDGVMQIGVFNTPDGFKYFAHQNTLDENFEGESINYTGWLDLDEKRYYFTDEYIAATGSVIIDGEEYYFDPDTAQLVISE
Active calls of the source: *; nt = not tested or not shown; ! = not active in a repeat.

SMILES	PrP UTR inh	BioA inh	Yp Topo-I inh	TcdB GH inh
C[C@H](CO)N1C[C@H](C)[C@@H](CN(C)S(=O)(=O)c2ccc(F)cc2)Oc2ccc(NC(=O)CCN3CCOCC3)cc2CC1=O	nt	1	nt	-1
COc1ccc(C(=O)NC(CC(=O)O)c2cc([N+](=O)[O-])ccc2Cl)c(SC)c1 (configuration not stated)	-12	nt	6	34*
CCN1[C@@H]2c3ccc(-c4ccccc4OC)c(=O)n3C[C@@H]2[C@@H](CO)[C@@H]1C(=O)NCc1ccc(F)cc1	nt	-6	nt	-1
CCC(=O)Nc1ccc2c(c1)OC[C@H](C)N(C(=O)NC(C)C)C[C@H](C)[C@H](OC)CN(C)C2=O	nt	-1	nt	13*
COc1ccc(C2CC(c3ccccc3)=NN2C(=O)COC(=O)c2cccc(S(=O)(=O)N3CCOCC3)c2)cc1 (configuration not stated)	-8	nt	60*	nt
Cc1noc(C)c1NC(=O)N(C)C[C@H]1Oc2ccc(NS(=O)(=O)c3cccs3)cc2C(=O)N([C@@H](C)CO)C[C@@H]1C	nt	0	nt	1
O=C(O)COn1c(-c2ccc(Cl)cc2)nc2ccc(Cl)cc21	-33	nt	-7	10*
Cc1c(Cc2ccccc2)sc(/N=C/c2c(O)ccc3ccccc23)c1C(N)=O	-20	0	-4	nt
O=c1oc(-c2ccc(Br)cc2)nc2ccccc12	-28	0	5	12*
O=C(COc1ccccc1)NCC(=O)N/N=C/c1cccs1	-10	-2	1	1
COc1ccc(CNC(=O)Cc2cn(C)c3ccccc23)c(OC)c1	-22	1	10	28*
O=C(Nc1sc2c(c1C(=O)O)CCCC2)c1ccc(Cl)cc1	-12	0	-4	12*
CC(C)C(=O)N1CCN(c2nc(-c3ccc(Cl)cc3)cs2)CC1	-12	nt	53*	nt
Cc1ccc(/C=C(\C#N)C(=O)Nc2ccccn2)o1	-97	0	3	17*
COC1CC(C)C(OC)c2cc(O)cc(c2O)NC(=O)C(C)=CC=CC(C)C(OC(N)=O)C(C)=CC(C)C1OC (configuration not stated)	30	nt	7	-7
Cc1ccccc1NCC(=O)c1ccc(Br)cc1	-11	-2	176*	3
Cc1noc(C)c1NC(=O)N[C@@H]1CC[C@H](CCNC(=O)C2CCCCC2)O[C@H]1CO	nt	-1	nt	-2
Cc1ccc2c(c1)-c1c(cnn1CC(=O)NC(C)CCc1ccco1)CO2 (configuration not stated)	-4	-7	-12	11*
Cc1ccc(C(=O)N/N=C/c2ccc(OC(=O)c3ccccc3Cl)cc2)cn1	-26	-4	35	0
O=C(Nc1ccc(Br)cc1F)C1CCCN(S(=O)(=O)c2cnc[nH]2)C1 (configuration not stated)	-10	-1	3	0
Cc1cc(/C=C\c2ccc3cc(N(C)C)ccc3[n+]2C)c(C)n1-c1ccccc1	73*	0	7	nt
O=c1[nH]c(/C=C\c2ccc(O)cc2)nc(O)c1[N+](=O)[O-]	-13	-1	-4	16*
COc1cc2ccccc2cc1C(=O)N/N=C/c1cccnc1	17	72*	1	-10
Cc1ccc2ccc[n+](Cc3ccccc3)c2c1	-33	-1	7	11*
Cc1ccc(NNC(=O)c2ccno2)cc1Cl	-10	-1	-7	73*
SMILES	PrP UTR inh	BioA inh	Yp Topo-I inh	TcdB GH inh
Clc1ccc(COn2c(-c3ccccc3)nc3ccccc32)cc1	-13	-1	59*	nt
CC(C)NC(=O)Nc1ccc2c(c1)C(=O)N([C@H](C)CO)C[C@@H](C)[C@@H](CN(C)C(=O)Nc1ccccc1)OCCCC[C@@H](C)O2	nt	-1	nt	0
CC(C)=CCOc1c2occc2cc2ccc(=O)oc12	-3	1	7	13*
COc1cc(Cc2ccc(N)c(OC)c2)ccc1N	2	nt	-9	15*
O=C(CSc1ccc2nnc(-c3ccc(F)cc3)n2n1)N1CCOCC1	-40	4	8	24*
O=C(C[C@H]1C[C@H]2c3cc(NC(=O)Nc4ccc(C(F)(F)F)cc4)ccc3O[C@H]2[C@H](CO)O1)NCc1cccnc1	nt	-1	nt	0
CCC(=O)N(C)C[C@H]1Oc2ncc(-c3ccccc3C)cc2C(=O)N([C@@H](C)CO)C[C@H]1C	nt	0	nt	1
O=c1[nH]c(CSc2nnc(Cc3ccccc3)o2)nc2ccccc12	-5	-1	2	19*
O=C1NC2C(=CC(O)C(O)C2O)c2cc3c(cc21)OCO3 (configuration not stated)	3	nt	2	-11
CN1CCN(C(=O)C[C@H]2C[C@@H]3c4cc(NC(=O)c5cccnc5)ccc4O[C@@H]3[C@H](CO)O2)CC1	nt	3	nt	nt
